Screens (PubChem)
D2 PAM-1: potentiates the human D2 dopamine receptor allosterically; P14416; hit rate 0.23% among 360,000; AID 624464; potentiation, % (no concentration beside the values); DiscoveRx D2 beta-arrestin cells, luminescence, 90 min; 100% = 57 uM dopamine signal; in the data active means potentiation above about 50%; inconclusive means mostly about 30% to 49%
Target sequence (P14416 whole entry, looked up): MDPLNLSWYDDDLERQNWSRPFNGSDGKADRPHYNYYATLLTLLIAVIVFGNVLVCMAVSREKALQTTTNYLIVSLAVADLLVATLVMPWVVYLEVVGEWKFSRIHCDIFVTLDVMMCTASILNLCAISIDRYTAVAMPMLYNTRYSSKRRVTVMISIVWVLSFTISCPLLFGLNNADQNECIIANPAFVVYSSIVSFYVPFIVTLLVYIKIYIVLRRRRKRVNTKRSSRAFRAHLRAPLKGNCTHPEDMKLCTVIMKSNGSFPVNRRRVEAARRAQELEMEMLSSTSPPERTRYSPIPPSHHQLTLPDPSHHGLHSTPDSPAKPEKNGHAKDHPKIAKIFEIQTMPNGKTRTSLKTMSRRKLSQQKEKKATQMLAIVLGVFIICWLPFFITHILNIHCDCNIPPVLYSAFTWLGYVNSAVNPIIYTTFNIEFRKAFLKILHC
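D2 cells co-treated with compound plus 50 nM dopamine (EC20) for 90 min at 37 deg C to detect potentiation. Beta-arrestin recruitment was read as enzyme-fragment luminescence after 1 h at ambient temperature. Full response was set by 57 uM dopamine.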
D2 PAM-2: positive allosteric modulators of human D2 dopamine receptor. P14416. HEK293 T-REx D2, calcium flux, EC20 dopamine potentiation. potentiation, % at 10 µM. hit rate 0.34% among 340,000;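 active means potentiation over 3 SD above the plate norm, cut at about 30% in these data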
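Primary screen. Calcium kinetics in induced HEK293 T-REx D2 cells: compound pre-addition 180 s, EC20 dopamine, 180 s more.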
D2 ag-1: agonists of human D2 dopamine receptor | P14416 | HEK293 T-REx D2 cells, calcium flux agonist mode | activation, % at 2 µM | hit rate 0.53% among 340,000 | AID 485358;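 active means activation over 3 SD above normal in the single-dose calcium agonist read, cut at about 30% in these data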
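Agonism is scored from calcium flux in a force-coupled, inducible HEK293 cell line expressing D2, read kinetically for 180 s after compound addition against dopamine controls.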
D2 antagonist: D2 dopamine receptor (human) antagonism | HEK293 TREx D2 cells, calcium flux, dopamine EC80 | inhibition, % at 10 µM | hit rate 2% among 340,000; in the data active means inhibition above about 30%; inactive means below that, where a call was filed
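In this primary screen, negative modulation is detected by tracking calcium flux after an EC80 dopamine challenge in inducible HEK293 T-REx D2 cells preexposed to test compound for 180 s.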
D2 ag-2: agonists of human D2 dopamine receptor (beta-arrestin) | P14416 | DiscoveRx PathHunter D2 beta-arrestin, luminescence, 90 min; 100% = 57 uM dopamine signal | activation, % (no concentration beside the values) | hit rate 0.084% among 360,000; in the data active means activation above about 40%; inconclusive means between about 15% and that limit
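DiscoveRx PathHunter D2 beta-arrestin cells (2,100/well) attached overnight, then compound-stimulated 90 min at 37 C in HBSS/10 mM HEPES/0.1% Tween-20 buffer; beta-galactosidase complementation read by luminescence after 1 h at ambient temperature. Dopamine 57 uM final (EC100) as control.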
A number is an active result; 0 = inactive; ? = inconclusive; - = no result shown. The list is not random: actives were taken first. Their share in the collection is about 2.4%.

SMILES	D2 PAM-1	D2 PAM-2	D2 ag-1	D2 antagonist	D2 ag-2
Brc1cnc(N2CCCC2)nc1N1CCOCC1	0	0	0	35	0
O=C(NCCCn1ccnc1)c1ccc(NS(=O)(=O)c2ccc(Cl)c(Cl)c2)cc1	0	0	0	0	0
OCCNc1c2ccccc2nc2ccccc12	0	0	0	0	0
CC(C)c1nc(C#N)c(NCCCn2ccnc2)o1	0	0	0	43	0
CCC(NC(=O)Nc1nnc(C(F)(F)F)s1)(C(F)(F)F)C(F)(F)F	0	0	0	0	0
CC(C)(C)c1ccc(-n2ncc3c2CCCC3NC(=O)C2(C(N)=O)CC2)cc1 (centres undefined)	0	0	0	0	0
O=C(CNC(=O)c1ccco1)NCC(=O)OCc1c(F)cccc1Cl	0	0	0	0	0
O=C(NCCN1CCOCC1)c1cccc(Br)c1	0	-	-	-	0
COc1ccc2cc(CNc3ccccc3)c(=O)n(CC(=O)Nc3ccc(C)cc3C)c2c1	-	0	0	-	-
S=C(NCC1CCCO1)N1CCN(c2nc(-c3ccccc3)cs2)CC1 (centres undefined)	0	0	0	66.6	0
Cc1cc(OCCN2CCOCC2)ccc1Cl	0	0	0	46	0
COCCN(CC(=O)Nc1cccc(C)c1C)C(=O)c1ccc2c(c1)OCO2	0	0	0	0	0
COc1ccc(OC)c(CN2CCCCCC2)c1	0	0	0	0	0
Cc1nc2sccn2c(=O)c1CCN1CCC(=C(c2ccc(F)cc2)c2ccc(F)cc2)CC1	0	0	0	78	0
COc1ccc(C(=O)N2CCN(C3CCC(c4ccccc4)CC3)CC2)cc1OC (centres undefined)	0	0	0	0	0
N/C(CN1CCCC1=O)=N\OC(=O)c1ccc(Cl)c(Cl)c1	110	0	0	0	?
Cc1ccc(C)c(OCCC(=O)OCC(=O)N2c3ccccc3NC(=O)C2(C)C)c1	0	0	0	42	0
COc1ccc(CCN(C)CC(O)COc2ccc(C(C)=O)cc2OC)cc1OC (centres undefined)	0	0	0	36	0
Cc1c(Br)c([N+](=O)[O-])nn1C(C)C(=O)Nc1ccc2c(c1)OCO2 (centres undefined)	0	0	0	40	0
Cc1ccc(CNC(=O)C2CCCN(c3nc4ccccc4o3)C2)cc1 (centres undefined)	0	0	0	0	0
COc1ccc(N2CCN(C(=O)c3cc(S(=O)(=O)N4CCCCCC4)ccc3OC)CC2)cc1	0	0	0	40	0
NS(=O)(=O)c1ccc(-c2ccc(/C=N/NC(=O)c3ccc([N+](=O)[O-])cc3)o2)cc1	0	0	0	0	0
COc1cc(C(=O)N/N=C(\C)Cc2ccccc2)cc(OC)c1OC	0	-	-	-	0
COC(=O)c1cc2c(=O)c3ccccc3oc2nc1/C=C/N(C)C	0	0	39.8	0	0
COc1ccccc1N/C(N)=N/c1nc(C)cc(C)n1	0	0	0	0	0
SMILES	D2 PAM-1	D2 PAM-2	D2 ag-1	D2 antagonist	D2 ag-2
Cn1c(=O)c2c(ncn2CC(N)=O)n(C)c1=O	0	0	0	0	0
Cc1cccc(NC(=O)CSc2nnc(-c3cnccn3)n2Cc2ccco2)c1	0	0	0	0	0
Cc1cccc(NC(=O)CCNS(=O)(=O)c2cccc3nonc23)c1C	0	0	0	31	0
CC(C)Oc1ccc(C(=O)NC2CCN(Cc3ccccc3)CC2)cc1	0	0	0	0	0
Cc1cc(NC(=O)c2ccc3c(c2)C(=O)N(C2CCCCC2)C3=O)no1	0	0	0	56	0
COc1ccc(NC(=O)COC(=O)CCCOc2ccc(Cl)cc2Cl)cc1	0	0	0	40	0
Cc1oc(-c2ccccc2F)nc1CSCC(=O)NCCc1ccccc1	-	0	-	-	-
COc1ccc(NC2=NC3(CCCCC3)N=C(N)N2)cc1	0	0	0	0	0
Cc1ccc(NC(=O)C2CCN(S(=O)(=O)c3ccc4c(c3)NC(=O)CO4)CC2)cc1	0	0	0	32.0	0
O=C(COc1ccc(Cl)cc1Cl)NC(=O)NC1CCCC1	0	0	0	0	0
COc1ccc(OCCN2C(=O)NC(C)(c3ccc(C)cc3)C2=O)cc1 (centres undefined)	0	66	0	0	0
O=[N+]([O-])c1ccccc1/C=C/CN1CCCCC1	0	0	0	36	0
COCC(=O)Nc1cc(C(=O)Nc2ccccc2C)ccc1Cl	0	0	0	32	0
O=C(COC(=O)c1ccccc1Cl)NCCC1=CCCCC1	0	0	0	0	0
CCOc1ccc(-c2c(C(=O)N/N=C/c3ccc(C)o3)nnn2-c2nonc2N)cc1	0	0	0	0	0
CC(=O)c1cccc(NC(=O)c2cc(-c3ccncc3)nc3ccccc23)c1	0	0	0	0	0
O=C1Nc2ccccc2O/C1=C\c1ccccc1	0	0	0	0	0
OCCN1CCN(CCCN2c3ccccc3Sc3ccc(C(F)(F)F)cc32)CC1	-	-	-	60	-
CCOc1ccc(S(=O)(=O)N2CCC(C(=O)NCC3CCCO3)CC2)cc1C (centres undefined)	0	0	0	0	0
O=C(C1COc2ccccc2O1)N1CCCCC1 (centres undefined)	0	0	0	51	0
O=S(=O)(NCC(c1ccco1)N1CCN(c2ccc(F)cc2)CC1)c1ccccc1 (centres undefined)	-	0	0	-	-
CN(CC(=O)Nc1ccc(F)cc1)C(=O)COC(=O)/C=C/c1cccs1	0	0	0	0	0
Cc1cc(C)c2c(=O)[nH]c(SCC(=O)N(C)C)nc2n1	0	37	0	0	0
CC1=NN(C(N)=S)C(=O)C1N=Nc1ccccc1Cl (centres undefined)	0	0	0	0	0
Cc1cc(C)cc(NC(=S)N(Cc2ccc(Br)cc2)Cc2ccc(C(=O)O)cc2)c1	0	0	0	0	0
SMILES	D2 PAM-1	D2 PAM-2	D2 ag-1	D2 antagonist	D2 ag-2
C=CCN1C(c2ccc(Br)cc2)=CS/C1=C(\C#N)c1nnc(N2CCOCC2)n1-c1ccccc1	0	-	-	-	0
O=S(=O)(c1ccc(Cl)cc1)N1CCN(c2ncccn2)CC1	0	0	0	0	0
CC(O)(c1cccc(F)c1)c1nc(-c2cnc3ccccc3c2)cs1 (centres undefined)	65	-	-	-	148
COc1ccc(C(=O)O/N=C(\N)Cc2ccc(Cl)c(Cl)c2)cc1OC	118	0	0	0	?
CCC(C)c1ccccc1OCCCN(C)Cc1ccccc1 (centres undefined)	0	0	0	35	0
C=CCn1c(SCC(=O)Nc2sccc2C#N)nc2sc(C)c(C)c2c1=O	0	0	0	32	0
CC(=O)c1ccc(NC(=O)c2cn(-c3ccccc3)nc2-c2ccncc2)cc1	0	35	0	0	0
Cc1ccc(CNc2nc3cc(-c4ccccc4)sc3c(=O)n2C)c(C)c1	0	-	-	-	53
